The whole screen tested about 5,500 compounds, of which about 2,000 (36%) were called active. Roughly 18% stayed inconclusive and do not appear here. Rule as the data show it: active = normalized growth mostly below about 0.91 (no sharp cut-off); inconclusive = no clear call, values can overlap the other calls; inactive = mostly above about 0.92. This is one part of the list.
Experiment: chemical genetic growth profiling, strain panel (AID 1159580);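 also: tested at 20 µM; growth read once vehicle control cultures reached saturation at 30 °C; 1 = growth at the plate median or of vehicle wells; lower values mean less growth of the strain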
Conditions: growth OD

Measured: normalized growth

C[C@H]1O[C@@H](O[C@H]2[C@@H](O)C[C@H](O[C@H]3[C@@H](O)C[C@H](O[C@H]4CC[C@]5(C)C6C[C@@H](O)[C@]7(C)[C@@H](C8=CC(=O)OC8)CC[C@]7(O)C6CC[C@@H]5C4)O[C@@H]3C)O[C@@H]2C)C[C@H](O)[C@@H]1O (some centres undefined)
inactive: S. cerevisiae deletion strains, locus YJR043C, strain POL32, hits give low values 1.01 | S. cerevisiae deletion strains, locus YJR066W, strain TOR1, hits give low values 0.966 | S. cerevisiae deletion strains, locus YKL009W, strain mrt4, hits give low values 0.969 | S. cerevisiae deletion strains, locus YKL068W, hits give low values 0.986 | S. cerevisiae deletion strains, locus YKL085W, strain MDH1 (second series), hits give low values 0.991 | S. cerevisiae deletion strains, locus YKL085W, strain MDH1, hits give low values 0.991 | S. cerevisiae deletion strains, locus YKL160W, strain elf1, hits give low values 0.93 | S. cerevisiae deletion strains, locus YKR001C, strain vps1, hits give low values 0.971 | S. cerevisiae deletion strains, locus YKR026C, strain gcn3, hits give low values 1 | S. cerevisiae deletion strains, locus YKR091W, strain srl3, hits give low values 0.984 | S. cerevisiae deletion strains, locus YLL001W, strain dnm1, hits give low values 0.921 | S. cerevisiae deletion strains, locus YLL026W, hits give low values 0.999 | S. cerevisiae deletion strains, locus YLL041C, strain sdh2, hits give low values 1 | S. cerevisiae deletion strains, locus YLR027C, strain aat2, hits give low values 1.03 | S. cerevisiae deletion strains, locus YLR039C, strain RIC1, hits give low values 0.973 | S. cerevisiae deletion strains, locus YLR058C, strain SHM2, hits give low values 1 | S. cerevisiae deletion strains, locus YLR102C, strain apc9, hits give low values 0.977 | S. cerevisiae deletion strains, locus YLR113W, strain HOG1, hits give low values 1.09 | S. cerevisiae deletion strains, locus YLR221C, strain rsa3, hits give low values 1.01 | S. cerevisiae deletion strains, locus YLR258W, strain gsy2, hits give low values 1.01 | S. cerevisiae deletion strains, locus YLR262C, strain YPT6 (second series), hits give low values 0.956 | S. cerevisiae deletion strains, locus YLR262C, strain YPT6, hits give low values 0.984 | S. cerevisiae deletion strains, locus YLR268W, strain sec22, hits give low values 0.959 | S. cerevisiae deletion strains, locus YLR320W, strain mms22, hits give low values 0.969 | S. cerevisiae deletion strains, locus YLR330W, strain CHS5, hits give low values 0.983 | S. cerevisiae deletion strains, locus YLR342W, strain FKS1 (second series), hits give low values 1.02 | S. cerevisiae deletion strains, locus YLR342W, strain FKS1, hits give low values 0.983 | S. cerevisiae deletion strains, locus YLR357W, strain rsc2, hits give low values 0.999 | S. cerevisiae deletion strains, locus YLR370C, strain arc18, hits give low values 0.994 | S. cerevisiae deletion strains, locus YLR371W, strain rom2, hits give low values 0.997 | S. cerevisiae deletion strains, locus YLR384C, strain iki3, hits give low values 1 | S. cerevisiae deletion strains, locus YLR418C, strain cdc73, hits give low values 1.01 | S. cerevisiae deletion strains, locus YML016C, strain PPZ1, hits give low values 0.998 | S. cerevisiae deletion strains, locus YML032C, strain rad52, hits give low values 0.988 | S. cerevisiae deletion strains, locus YML120C, strain ndi1, hits give low values 0.946 | S. cerevisiae deletion strains, locus YML124C, strain tub3, hits give low values 0.992 | S. cerevisiae deletion strains, locus YMR058W, strain fet3, hits give low values 0.984 | S. cerevisiae deletion strains, locus YMR078C, strain ctf18, hits give low values 0.981 | S. cerevisiae deletion strains, locus YMR125W, strain sto1, hits give low values 0.925 | S. cerevisiae deletion strains, locus YMR129W, hits give low values 0.996 | S. cerevisiae deletion strains, locus YMR205C, strain PFK2, hits give low values 0.942 | S. cerevisiae deletion strains, locus YMR223W, strain ubp8, hits give low values 0.993 | S. cerevisiae deletion strains, locus YMR231W, strain pep5, hits give low values 0.998 | S. cerevisiae deletion strains, locus YMR307W, strain GAS1, hits give low values 1.09 | S. cerevisiae deletion strains, locus YNL067W, strain RPL9B, hits give low values 1.03 | S. cerevisiae deletion strains, locus YNL071W, strain lat1, hits give low values 1 | S. cerevisiae deletion strains, locus YNL128W, strain TEP1, hits give low values 0.977 | S. cerevisiae deletion strains, locus YNL183C, strain NPR1, hits give low values 0.985 | S. cerevisiae deletion strains, locus YNL209W, strain ssb2, hits give low values 0.995 | S. cerevisiae deletion strains, locus YNL233W, strain BNI4, hits give low values 1.01 | S. cerevisiae deletion strains, locus YNL248C, strain rpa49, hits give low values 0.973 | S. cerevisiae deletion strains, locus YNL250W, strain rad50, hits give low values 0.974 | S. cerevisiae deletion strains, locus YNL271C, strain bni1, hits give low values 0.996 | S. cerevisiae deletion strains, locus YNL298W, strain CLA4, hits give low values 0.986 | S. cerevisiae deletion strains, locus YNL307C, strain MCK1, hits give low values 0.988 | S. cerevisiae deletion strains, locus YNL322C, strain KRE1 (second series), hits give low values 0.995 | S. cerevisiae deletion strains, locus YNL322C, strain KRE1, hits give low values 0.996 | S. cerevisiae deletion strains, locus YNR049C, strain mso1, hits give low values 0.986 | S. cerevisiae deletion strains, locus YNR052C, strain pop2, hits give low values 0.993 | S. cerevisiae deletion strains, locus YOL006C, strain TOP1, hits give low values 0.959 | S. cerevisiae deletion strains, locus YOL012C, strain htz1 0.951 | S. cerevisiae deletion strains, locus YOL147C, strain pex11, hits give low values 0.99 | S. cerevisiae deletion strains, locus YOR001W, strain rrp6, hits give low values 1.06 | S. cerevisiae deletion strains, locus YOR061W, strain CKA2, hits give low values 0.984 | S. cerevisiae deletion strains, locus YOR069W, strain VPS5, hits give low values 0.992 | S. cerevisiae deletion strains, locus YOR070C, strain gyp1, hits give low values 0.999 | S. cerevisiae deletion strains, locus YOR080W, strain dia2, hits give low values 0.985 | S. cerevisiae deletion strains, locus YOR083W, strain WHI5, hits give low values 0.945 | S. cerevisiae deletion strains, locus YOR106W, strain vam3, hits give low values 0.947 | S. cerevisiae deletion strains, locus YOR136W, strain idh2, hits give low values 0.974 | S. cerevisiae deletion strains, locus YOR144C, strain elg1, hits give low values 0.988 | S. cerevisiae deletion strains, locus YOR184W, strain ser1, hits give low values 0.979 | S. cerevisiae deletion strains, locus YOR231W, strain MKK1, hits give low values 1.04 | S. cerevisiae deletion strains, locus YOR265W, strain rbl2, hits give low values 0.993 | S. cerevisiae deletion strains, locus YOR270C, strain vph1, hits give low values 0.92 | S. cerevisiae deletion strains, locus YOR290C, strain snf2, hits give low values 0.973 | S. cerevisiae deletion strains, locus YOR316C, strain cot1, hits give low values 0.983 | S. cerevisiae deletion strains, locus YPL051W, strain arl3, hits give low values 1 | S. cerevisiae deletion strains, locus YPL078C, strain atp4, hits give low values 0.932 | S. cerevisiae deletion strains, locus YPL106C, strain sse1, hits give low values 1 | S. cerevisiae deletion strains, locus YPL240C, strain hsp82, hits give low values 0.99 | S. cerevisiae deletion strains, locus YPL241C, strain CIN2, hits give low values 0.998 | S. cerevisiae deletion strains, locus YPL256C, strain CLN2, hits give low values 1.04 | S. cerevisiae deletion strains, locus YPR119W, strain clb2, hits give low values 1 | S. cerevisiae deletion strains, locus YPR141C, strain kar3, hits give low values 0.984 | S. cerevisiae deletion strains, locus YPR163C, strain tif3, hits give low values 0.977 | S. cerevisiae deletion strains, locus YPR167C, strain met16, hits give low values 0.977 | S. cerevisiae deletion strains, strain wtn01, hits give low values 0.997 | S. cerevisiae strains, strain wild type, hits give low values 1

— PubChem BioAssay AID1159580 (chemical genetic matrix, 2015)
